Source: PubChem BioAssay (NCATS)
Inconclusive results are not listed. Active and inactive are the calls of the source. Calls follow the shape of the dose curve; as a rule, active = well fitted cell-killing curve with a large enough effect; inconclusive = small, poorly fitted or top-dose-only effect; inactive = flat fitted curve, though single readings scatter.

Columns and labels:
[1] = Cell Viability - LYMP2-023 (AID 975);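 also: cellular ATP measured by luciferase luminescence as viability proxy; series mostly up to about 92 µM; nearly all actives have a fitted effect of over 55% in size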
In short: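 CellTiter-Glo luminescence after 30 min at room temperature; decrease in intracellular ATP reflects toxicity. Cells: human lymphoblastoid line, 2500/well, 24 hr compound exposure at 37 C. AC50 fitted to standard Hill equation from concentration-response.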

[2] = Cell Viability - LYMP2-025 (AID 976); also: series mostly up to about 92 µM
In short: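 CellTiter-Glo luminescence (cellular ATP) after 24 h compound exposure at 37 C; LYMP2-025 human lymphoblastoid cells, 2500/well, complete medium. Tetraoctylammonium bromide positive control. AC50 by Hill equation fit of qHTS concentration-response.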

[3] = Cell Viability - LYMP2-002 (AID 977); also: series mostly up to about 92 µM
In short: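 Human lymphoblastoid cells (2500/well) in complete medium were preincubated 5 hr at 37 C, then exposed to compounds for 24 hr at 37 C. Intracellular ATP was read by CellTiter-Glo luminescence; AC50 came from Hill-equation concentration-response fits.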

[4] = Cell Viability - LYMP2-006 (AID 978); also: series mostly up to about 92 µM; nearly all actives have a fitted effect of over 60% in size
In short: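 In this cytotoxicity screen, the human lymphoblastoid line grew in complete medium with test compounds for 24 hr at 37 C. Cellular ATP served as the viability signal.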

[5] = Cell Viability - LYMP2-007 (AID 979);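 also: cells exposed to compound for 24 h before reading; nearly all actives have a fitted effect of over 60% in size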
In short: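 qHTS cytotoxicity: 2500 cells/well, 5 hr 37 C settle, compound 24 hr 37 C, CellTiter-Glo 30 min RT, luminescence. Decrease in ATP = toxicity. AC50 by standard Hill equation; tetraoctylammonium bromide positive control.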

[6] = Cell Viability - LYMP2-008 (AID 980); also: nearly all actives have a fitted effect of over 60% in size
In short: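 Luminescent ATP read-out (CellTiter-Glo, 30 min RT) after 24 hr compound exposure at 37 C of human lymphoblastoid cells in complete medium. Decrease in ATP taken as cytotoxicity; AC50 derived by standard Hill fit of qHTS concentration-response data.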

[7] = Cell Viability - LYMP2-010 (AID 981); also: nearly all actives have a fitted effect of over 55% in size
In short: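 qHTS cytotoxicity, 1536-well: 2500 cells/well, 5 hr settle, 24 hr compound at 37 C, CellTiter-Glo 30 min RT, luminescence read. Decrease in ATP = toxicity; AC50 via standard Hill equation. Positive control tetraoctylammonium bromide.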

[8] = Cell Viability - LYMP2-012 (AID 982);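 also: cellular ATP by luciferase luminescence where a drop means cytotoxicity; cells exposed to compound for one day before reading; nearly all actives have a fitted effect of over 55% in size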
[9] = Cell Viability - LYMP2-014 (AID 983); also: series mostly up to about 92 µM; nearly all actives have a fitted effect of over 50% in size
In short: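 2500 cells/well, 5 hr 37 C; cpd 24 hr 37 C, complete medium; CellTiter-Glo 30 min RT, luminescence; ATP loss = toxicity; AC50 via Hill eqn; tetraoctylammonium bromide positive control.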

[10] = Cell Viability - LYMP2-016 (AID 984); also: nearly all actives have a fitted effect of over 55% in size
In short: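 Concentration-dependent ATP depletion measured in LYMP2-016 lymphoblastoid cells, 24 h, 37 C; luciferase-based luminescent detection; Hill-equation AC50.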

Measured: outcome

CC(=O)NS(=O)(=O)c1ccc(N)cc1
inactive: all assays above

CC1CC(OC(=O)c2ccccc2O)CC(C)(C)C1 (stereo not drawn)
inactive: all assays above

CCCCCCCC(=O)OCC(COC(=O)CCCCCCC)OC(=O)CCCCCCC
inactive: all assays above

CC(=O)OCC(COC(C)=O)OC(C)=O
inactive: all assays above

COc1ccc(O)cc1
inactive: all assays above

O=C(O)CCCCC1CCSS1 (stereo not drawn)
inactive: all assays above

Cc1c(N(C)C)c(=O)n(-c2ccccc2)n1C
inactive: all assays above

CCN(CC)C(=O)c1cccc(C)c1
inactive: all assays above

CC(=O)Nc1ccccc1
inactive: all assays above

FC(F)(F)C(Cl)Br (stereo not drawn)
inactive: all assays above

CC(=O)Nc1cccc(O)c1
inactive: all assays above

Cc1cc(C)nc(NS(=O)(=O)c2ccc(N)cc2)n1
inactive: all assays above

O=C(c1ccccc1)C(O)c1ccccc1 (stereo not drawn)
inactive: all assays above

CCCCCC(N)=O
inactive: all assays above

CCCC(O)C(CC)CO (stereo not drawn)
inactive: all assays above

CCCCOC(=O)c1ccc(N)cc1
inactive: all assays above

O=C1C(c2[nH]c3ccccc3c2O)=Nc2ccccc21
inactive: all assays above

Nc1ccc(S(=O)(=O)c2ccc(N)cc2)cc1
inactive: all assays above

O=C1c2cccc(O)c2C(=O)c2c(O)cccc21
inactive: [4] | [5] | [6]

Cc1cc(=O)[nH]c(=S)[nH]1
inactive: all assays above

C=CCNC(N)=S
inactive: all assays above

CC(=O)Nc1ccc(C(=O)O)cc1
inactive: all assays above
